This is part of a sample that, as a whole, favours compounds with a hit. Of some 79,000 tested, about 15% had one in any assay. A number with no mark means an inactive call. Calls of active or inactive are those of the source. Rule as the data show it: active = growth inhibition above about 70%; inactive = the rest.
What was measured:
[1] = NCI Yeast Anticancer Drug Screen. Data for the rad50 strain (AID 155);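 also: 0% = growth of vehicle-only cultures of the same strain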; conditions: S. cerevisiae rad50 strain growth inhibition; at 50.0 µM; stronger effect = higher value
Method in brief: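 Vehicle-treated cultures provide the reference for the growth inhibition reported for compound-exposed, repair-deficient yeast.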

[2] = NCI Yeast Anticancer Drug Screen. Data for the mec2-1 strain (AID 157); conditions: S. cerevisiae mec2-1 strain, at 50.0 µM, stronger effect = higher value
Method in brief: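 Readout is yeast growth inhibition, normalised to vehicle-treated controls, in the mec2-1 strain exposed to compound.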

[3] = NCI Yeast Anticancer Drug Screen. Data for the sgs1 mgt1 strain (AID 161);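 also: 0% = growth of cultures given vehicle only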; conditions: S. cerevisiae sgs1 mgt1 strain, at 50.0 µM, stronger effect = higher value
Method in brief: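 Growth of a repair-deficient yeast mutant was monitored after compound treatment and expressed as inhibition relative to vehicle-treated cultures.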

[4] = NCI Yeast Anticancer Drug Screen. Data for the cln2 rad14 strain (AID 165);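 also: 0% = growth equal to vehicle treated cultures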; conditions: S. cerevisiae cln2 rad14 strain, at 50.0 µM, stronger effect = higher value
Method in brief: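 Relative to vehicle controls, growth inhibition of compound-treated cln2 rad14 yeast was recorded.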

[5] = NCI Yeast Anticancer Drug Screen. Data for the bub3 strain (AID 167); conditions: S. cerevisiae bub3 mutant strain, at 50.0 µM, stronger effect = higher value
Method in brief: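 Mutant yeast screening strain plus compound; vehicle-treated cultures serve as the 0% inhibition reference.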

[6] = NCI Yeast Anticancer Drug Screen. Data for the mlh1 rad18 strain (AID 175); conditions: S. cerevisiae mlh1 rad18 strain growth inhibition; at 50.0 µM; stronger effect = higher value
Method in brief: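 Test agents were incubated with a yeast strain of defined genotype (DNA damage repair defect). Inhibition of growth was derived by comparison with vehicle-exposed cultures.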

Row | SMILES | growth inhibition [1] | growth inhibition [2] [%] | growth inhibition [3] | growth inhibition [4] [%] | growth inhibition [5] [%] | growth inhibition [6]
1 | O=P1(O)c2ccccc2CCc2ccccc21 | 10.1% | -14.6 | 3.7% | 29.8 | -11 | 3.4%
2 | O=C(CC(=O)C(F)(F)F)Nc1cccc2ccccc12 | 6.65% | -3.1 | 10.6% | -84.5 | 0.1 | 1.05%
3 | N#C/C(C(=O)NCc1ccccc1)=C(/N)N1CCCC1 | -4.95% | -16.2 | 0.25% | -16.6 | -5.3 | -0.15%
4 | C(=N\OCc1ccccc1)/c1ncccc1C1OCCO1 | -10.6% | -23.1 | -0.5% | 20.2 | -5.8 | -8.75%
5 | CC1=C(C)CC2C(=O)c3c(O)ccc(O)c3C(=O)C2C1 (stereo unspecified) | 28.9% | 44.9 | 52% | 4.15 | 39.9 | 50.1%
6 | O=C(O)C1C(CCl)=C1CCl | -15.8% | 20.7 | 2.35% | -11.3 | 4.7 | -2.9%
7 | Clc1ccc(CNc2nc3ccccc3nc2-c2cccs2)c(Cl)c1 | -0.3% | 16.8 | 11.3% | 5.25 | 12.3 | 18.7%
8 | COc1cccc(C2c3cc4c(cc3OC(C)(O)C2C)OCO4)c1OC (stereo unspecified) | 22.6% | 4.05 | 39.5% | 13.9 | 24.8 | 21.6%
9 | CC(=O)N1CC=CCC1 | -16.6% | 5.85 | -17.9% | -7.5 | -1.55 | -2.85%
10 | COc1ccc(/C=C/C2=CC(=O)CC(c3ccc(OC)c(OC)c3)C2)cc1OC (stereo unspecified) | 13.2% | 5.35 | 16.5% | -35.6 | 31.2 | 9.35%
11 | CCN(CC)CCCC(C)n1c(-c2ccc(OC)cc2)nc2cc(Cl)ccc21 (stereo unspecified) | -0.65% | 8.5 | 26.9% | 10.1 | 6.55 | 4.6%
12 | CCOC(=O)/C(C#N)=C1/Sc2c(ncn(/N=C/c3ccc(OC)cc3)c2=O)N1c1ccccc1 | 26.7% | -2.85 | 6.45% | -45.3 | -12.8 | 4.4%
13 | COc1cc2c3cc1Oc1c(O)c(OC)cc4c1C(Cc1ccc(O)c(c1)Oc1ccc(cc1)CC3N(C)CC2)N(C)CC4 (stereo unspecified) | -22.1% | -47.2 | -33.6% | -5.4 | -24.5 | -13%
14 | NC(=O)c1ccc[n+](-c2ccc([N+](=O)[O-])cc2[N+](=O)[O-])c1 | 79.3% (active) | 54.6 | 80.2% (active) | 39.8 | 17.3 | 63.4%
15 | O=C1c2c(F)c(F)c(F)c(F)c2SC2=Nc3cccc4cccc(c34)N12 | -17.5% | -3.8 | -37.3% | -14.5 | -4.25 | -37.8%
16 | CCOC(=O)CC(=O)Nc1cc(C)cc(C)n1 | 2.1% | 14.5 | 9.5% | 32.6 | 25.1 | 5.7%
17 | CC(C)C(=O)C(C)(C)CCc1ccccn1 | -23.4% | -24.8 | -28.6% | -15.8 | -12.2 | -8.35%
18 | O=C(Nc1ccccc1)c1ccc(I)cc1 | 7.05% | -31.7 | 8.3% | -7.35 | 3.95 | -25.3%
19 | CC1=CC(=O)C2CC1C2(C)C (stereo unspecified) | 6.55% | -0.5 | 0.5% | 4.75 | 4.6 | -5.2%
20 | Cc1cccc(CN(C)C)c1C=C(c1ccccc1)c1ccccc1 | 11.9% | -1 | 10.6% | -0.05 | 8.7 | 33%
21 | Cn1c(=O)c2[nH]c(=O)n(C)c2n(C)c1=O | -5.35% | 2.25 | 12.6% | -9.55 | 16.5 | 16.1%

Row | SMILES | growth inhibition [1] | growth inhibition [2] [%] | growth inhibition [3] | growth inhibition [4] [%] | growth inhibition [5] [%] | growth inhibition [6]
22 | COc1ccc(CC(C)SC(CC(=O)O)C(=O)O)cc1 (stereo unspecified) | 3.45% | -1 | 16.4% | -37.9 | 7.95 | -8.2%
23 | Cc1cc(C)n2c(-c3ccccc3)nnc2c1 | 19.1% | -7.2 | -20.2% | -7.05 | 8.05 | -8.85%
24 | COc1ccc(OC)c(/C=C/c2ccc(NC(=O)Nc3ccccc3Cl)cc2)c1 | 10.8% | 2.3 | -7.9% | -39.1 | 1.2 | 13.8%
25 | COc1ccc(/C=C/C(CC(NO)c2ccc(OC)cc2)=N\O)cc1 (stereo unspecified) | 0.1% | -4.25 | 3.05% | -38 | -8.7 | 3.8%
26 | CCCCCCCCOCC1S(=O)(=O)OCCOS1(=O)=O | -48.2% | -17.6 | -50.7% | -53.8 | -24.4 | -2.3%
27 | COc1ccc(C(=O)CC2=Nc3nnc(CCCCCCCc4nnc5n4C(=O)C(CC(=O)c4ccc(OC)cc4)=N5)n3C2=O)cc1 | -5.95% | -1.9 | -16.4% | 18.9 | 0.1 | -24.1%
28 | Cc1cccc(C(=O)N(C)C(c2ccco2)P(=O)(c2ccccc2)c2ccccc2)c1 (stereo unspecified) | 19.9% | -16.4 | 68.2% | 27.1 | 33.1 | 2.9%
29 | O=C(CCN(CCC(=O)c1ccccc1)CCC(=O)c1ccccc1)c1ccccc1 | 22.2% | 11.8 | -5.05% | -31.3 | 0.9 | 26.9%
30 | Cc1ccc2cc(CCCC(=O)O)ccc2c1 | 43.4% | 25.8 | 38.7% | 31.6 | 40.9 | 24.9%
31 | Cc1cc(C(=O)C=[N+]=[N-])c(CN2C(=O)c3ccccc3C2=O)c(=O)n1C | -0.8% | -9.55 | -3.4% | 5.95 | -13.5 | 1.4%
32 | Cc1cccc(Cl)c1N=Nc1c(N)nc(N)[nH]c1=O | 15.8% | -20.8 | -5.1% | -4.8 | -0.35 | -0.5%
33 | COc1ccc(C(O)CC(O)(C(F)(F)F)C(F)(F)F)cc1 (stereo unspecified) | 52.7% | 27.6 | 35.3% | 20.3 | 46 | 80.8% (active)
34 | Cc1c(Cl)ccc2nc3ccccc3nc12 | 32.4% | 18.8 | 12.7% | -4.85 | 61.6 | 34.5%
35 | CC(=O)CC(=O)Nc1ccc(C(=O)O)c(O)c1 | -14.2% | -18.9 | 8.4% | -1.45 | 32.1 | -1%
36 | C/C=C(\CC)C(C)(C#N)C(=O)OCC (stereo unspecified) | -13.3% | -33.3 | -21.2% | -3.45 | -27.8 | -29.1%
37 | CCOC(=O)NCc1cccc2ccccc12 | 3.2% | -2.7 | -10.3% | -89.4 | 10.7 | 2.5%
38 | C#CCN(CC#C)C(=O)C(=O)c1c[nH]c2ccc(OC)cc12 | 41.2% | 0.9 | 56.8% | 44.5 | 52.4 | 51%
39 | Cc1cc(=O)[nH]c(NN2C(Cl)C(=O)C2c2cccc([N+](=O)[O-])c2)n1 (stereo unspecified) | 18.1% | -32.5 | -0.3% | -7.1 | -7.45 | -33.6%
40 | COC(=O)C1C2C=CC(O2)C1C(=O)OC (stereo unspecified) | -2.15% | -1.75 | -9.75% | -51.6 | 14.1 | -7.45%
41 | CC1=C(c2ccccc2)CON(c2ccccc2)C1 | -9.3% | -15.1 | -9.2% | -5.4 | 14.8 | -9.2%

From PubChem BioAssay (NCI)
